# Measured values taken from PubChem BioAssay.
# Columns and labels:
# [1] = tested on: Human papillomavirus type 1a protein E7 (residues 44-93); assay: HPV1a E7 fragment binders on microarrays, primary screen, biochemical, small-molecule microarray, residues 44-93, 635 nm fluorescence (AID 1108); settings: small-molecule microarray binding, fluorescence 635 nm; higher = more signal;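 further: E7 fragment applied at 1 µg/mL in TBST for 1 h at 4 C; score combines spot fluorescence with its signal to noise ratio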
# [2] = modulators of HCV replicon luciferase signal, primary screen, HCV replication inhibitor project, Huh7 cells, luciferase reporter (AID 1109); settings: 48 h, higher = more signal;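 further: huh7 hepatoma cells harbouring a luciferase neomycin HCV replicon reporter; luciferase luminescence as measure of HCV replicon replication; test concentration not given here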
# [3] = biological target: Left-right determination factor 2 (Homo sapiens) (UniProt O00292); assay: LEFTY2 binders on small-molecule microarrays, primary screen, biochemical, small-molecule microarray, 635 nm fluorescence scan (AID 1110); settings: LEFTY2 binding, higher = more signal
# [4] = biological target: Calmodulin-1 (Homo sapiens) (UniProt P0DP23); assay: CALM1 binders on microarrays, EGTA buffer, profiling panel, biochemical, small-molecule microarray, Cy5-labelled CALM1 (AID 1111); settings: Cy5-CALM1 binding fluorescence, higher = more signal;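 further: labelled calmodulin applied in Tris saline Tween buffer holding calcium plus EGTA and DTT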
# [5] = biological target: Calmodulin-1 (Homo sapiens) (UniProt P0DP23); assay: calcium-bound CALM1 binders on microarrays, profiling panel, artefact control for SMM control-protein annotation, biochemical, small-molecule microarray, Cy5-labelled CALM1, plus calcium (AID 1112); settings: Cy5-CALM1 binding fluorescence, higher = more signal;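 further: score merges spot fluorescence with signal to noise from triplicate slides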
# [6] = small-molecule microarray binders of probe aWnt5a, primary screen, biochemical, biotinylated probe, 635/667 nm fluorescence (AID 1113); settings: higher = more signal;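 further: score merges 667 nm fluorescence intensity with signal-to-noise per printed feature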
# [7] = small-molecule microarray binders of probe aShh, primary screen, biochemical, biotinylated probe, 635/667 nm fluorescence (AID 1114); settings: higher = more signal;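 further: probe is biotin-labelled aShh protein from a stem cell growth factor screen; measures binding of labelled protein to compounds printed on the slide; score merges feature fluorescence at 667 nm with signal-to-noise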
# [8] = small-molecule microarray binders of probe aNog, primary screen, biochemical, biotinylated probe, 635/667 nm fluorescence (AID 1115); settings: higher = more signal;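 further: probe is biotinylated aNog protein used at 0.15 µg/mL for 1 h at 4 C; z-score combines 667 nm fluorescence of each spot with its signal to noise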
# [9] = biological target: Torsin-1A-interacting protein 1 (Homo sapiens) (UniProt Q5JTV8); assay: LAP1 binders from COS7 cell lysate, primary screen, small-molecule microarray, 635/667 nm fluorescence (AID 1116); settings: COS7-hLAP1 lysate binding, 635 nm fluorescence, higher = more signal
# [10] = biological target: Alpha-bungarotoxin (Bungarus multicinctus) (UniProt P60615); assay: alpha-bungarotoxin binders on microarray, profiling panel, artefact control for SMM control protein annotation, biochemical, small-molecule microarray, Alexa647 label, 635/667 nm fluorescence (AID 1117); settings: alpha-BTX-A647 binding fluorescence, higher = more signal
# Sequence of Alpha-bungarotoxin (Bungarus multicinctus) (P60615 whole entry, looked up): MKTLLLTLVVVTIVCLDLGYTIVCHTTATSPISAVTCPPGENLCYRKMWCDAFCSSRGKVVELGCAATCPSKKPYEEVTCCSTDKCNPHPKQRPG
# Sequence of Torsin-1A-interacting protein 1 (Homo sapiens) (Q5JTV8 whole entry, looked up): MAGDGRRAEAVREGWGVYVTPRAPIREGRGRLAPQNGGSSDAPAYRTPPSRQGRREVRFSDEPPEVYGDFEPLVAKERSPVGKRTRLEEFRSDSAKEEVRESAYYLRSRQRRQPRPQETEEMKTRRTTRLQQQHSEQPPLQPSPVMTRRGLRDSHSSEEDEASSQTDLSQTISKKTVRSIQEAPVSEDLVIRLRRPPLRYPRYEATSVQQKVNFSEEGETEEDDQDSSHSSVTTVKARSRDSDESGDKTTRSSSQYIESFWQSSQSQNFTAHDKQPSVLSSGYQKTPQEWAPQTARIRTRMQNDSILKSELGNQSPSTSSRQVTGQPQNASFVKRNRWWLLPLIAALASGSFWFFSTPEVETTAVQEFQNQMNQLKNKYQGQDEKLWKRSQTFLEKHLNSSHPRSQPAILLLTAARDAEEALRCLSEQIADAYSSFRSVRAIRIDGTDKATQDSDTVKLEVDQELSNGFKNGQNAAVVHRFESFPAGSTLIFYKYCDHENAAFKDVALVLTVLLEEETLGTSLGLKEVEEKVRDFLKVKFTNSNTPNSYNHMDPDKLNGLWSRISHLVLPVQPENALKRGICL
# Sequence of Left-right determination factor 2 (Homo sapiens) (O00292 whole entry, looked up): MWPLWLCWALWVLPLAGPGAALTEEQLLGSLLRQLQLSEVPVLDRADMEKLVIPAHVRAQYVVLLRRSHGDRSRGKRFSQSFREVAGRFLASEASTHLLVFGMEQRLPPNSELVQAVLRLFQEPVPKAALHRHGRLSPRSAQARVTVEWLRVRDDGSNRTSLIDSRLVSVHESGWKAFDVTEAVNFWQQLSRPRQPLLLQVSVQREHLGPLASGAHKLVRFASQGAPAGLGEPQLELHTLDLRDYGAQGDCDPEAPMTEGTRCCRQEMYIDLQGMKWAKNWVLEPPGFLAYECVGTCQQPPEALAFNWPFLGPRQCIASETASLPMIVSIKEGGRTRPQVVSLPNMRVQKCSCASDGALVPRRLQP
SMILES,composite z-score [1],z-score [2],composite z-score [3],composite z-score [4],composite z-score [5],composite z-score [6],composite z-score [7],composite z-score [8],composite z-score [9],composite z-score [10]
COCCOC(=O)N1C(=O)[C@@]2(c3cc(C#CC4=CCCCC4)ccc31)[C@H](C(=O)NC[C@H](O)c1ccccc1)[C@H]1C(=O)O[C@H](c3ccccc3)[C@H](c3ccccc3)N1[C@@H]2c1ccccc1OCCO,0.453,-3.01,0.394,1.43,0.635,0.0246,0.443,0.216,0.814,2.18
COC(=O)[C@@]1(Cc2ccccc2N=[N+]=[N-])N=C(c2ccc(OCCCO)cc2)O[C@H]1c1ccccc1CN=[N+]=[N-],0.403,-3.35,-0.417,0.559,0.0128,-0.0758,-0.136,1.01,0.889,1.28
C=CC[C@]1(C(=O)N2CCCCC2)N=C(c2ccc(OCCCO)cc2)O[C@H]1c1ccccc1N=[N+]=[N-],0.796,-0.668,0.218,2.16,0.994,0.0327,0.195,-0.174,1.85,2.28
C[C@]1(C(=O)NCCN2CCOCC2)c2ccccc2C(=O)N(Cc2ccccc2)[C@H]1c1ccc(CO)cc1,-0.474,-0.326,-1.01,-0.193,0.349,0.763,0.163,-0.195,-0.705,0.0519
O=C1OCCC=C[C@H]2OC34C=CCN(Cc5ccccc5)C(=O)[C@H]3N(CCO)C(=O)[C@@H]4C12 (stereo not given in full),-0.936,-1.23,-0.591,-0.675,0.681,-0.248,-0.276,-0.224,-0.18,-2.01
CCCNC(=O)[C@@]1(Sc2ccc(C)cc2)CC(=O)N(Cc2ccccc2Cl)[C@@H]1c1ccc(CO)cc1,0.658,-2.42,0.546,0.857,1.03,-0.0478,0.0407,0.0021,0.574,2.05
CCC(=O)[C@]12O[C@@]3([C@@H]4C(=O)OCC[C@@H]41)N(CC)C(C)=C(C(=O)OC)[C@@H](c1ccccc1)N3C2=O,-0.933,-0.206,0.594,-0.42,-0.382,-0.147,0.227,-0.131,-0.303,0.175
CC(C)[Si](OCCCNS(=O)(=O)c1ccc(Br)cc1)(C(C)C)C(C)C,0.186,-2.89,0.76,1.19,-0.371,0.037,-0.0553,0.0379,0.928,-0.249
COCCCNC(=O)[C@@H]1c2ccccc2C(=O)N(CC23CC4CC(CC(C4)C2)C3)[C@H]1c1ccc(CO)cc1,0.666,-1.57,-0.191,0.879,0.803,-0.0405,0.778,0.0051,0.926,0.253
C[N+](C)(C)CCCCNC(=O)[C@H]1C[C@H]2C(=O)NCC(=O)N2[C@H]1c1cccc(OCCO)c1,0.296,-0.651,1.17,-1.68,-1.96,0.0618,0.147,-0.178,0.724,0.804
C=C(COC)/C(=C/C[C@@H](OC(=O)c1ccncc1)c1ccc(OCCO)cc1)c1cc(C(=O)OC)ccc1OC,0.355,-1.63,-0.428,0.947,-0.777,-0.175,-0.0146,0.475,1.45,2.04
O=C(CS)NCCCCCCNC(=O)[C@@H]1C[C@@H]2C(=O)N[C@@H](Cc3ccccc3)C(=O)N2[C@@H]1c1ccc(O)cc1,1.45,-0.144,0.621,2.31,-0.23,0.0179,-0.177,-0.443,1,1.7
COCCOC(=O)N1C(=O)[C@@]2(c3cc(C#CCC(C(=O)OC)C(=O)OC)ccc31)[C@H](C(=O)N1CCN(c3ncccn3)CC1)[C@H]1C(=O)O[C@H](c3ccccc3)[C@H](c3ccccc3)N1[C@@H]2c1ccc(O)cc1,0.435,-0.513,0.394,1.22,0.601,0.0077,0.272,0.0574,0.518,1.71
[N-]=[N+]=Nc1ccccc1C[C@@]1(C(=O)N2CCOCC2)N=C(c2ccc(OCCCO)cc2)O[C@@H]1c1ccccc1N=[N+]=[N-],0.457,-2.29,0.095,1.04,0.804,-0.0398,0.102,0.293,0.842,2
C#CCCCON=C1C[C@@H](O)[C@@H](O)[C@@H]2[C@@H]3C(=O)N(Cc4ccc5c(c4)OCO5)C(=O)[C@@H]3CC[C@@H]12,0.449,0.0713,0.448,0.127,-0.19,-0.096,0.147,0.0136,-0.0849,1.4
CCOC(=O)C[C@H]1[C@H](OC(=O)Cc2ccc3c(c2)OCO3)[C@@H](NC(=O)CC(C)C)c2cc(OCCCO)ccc2N1C(=O)c1ccccc1,0.338,0.0689,0.371,-0.278,-0.215,-0.0478,0.081,0.161,0.662,0.111
C/C(=N\O)C(=O)NCCCCCNC(=O)OCc1ccccc1,0.63,-0.0365,0.516,0.169,-0.269,0.0115,-0.262,0.32,0.371,1.06
CCN1C(C)=C(C(=O)OC)[C@@H](c2ccccc2)N2C(=O)[C@@]3(C(=O)OC)O[C@@]12[C@@H]1C(=O)N(c2ccccc2)C(=O)[C@@H]13,0.121,-0.181,0.341,-0.173,-0.525,-0.0758,0.0893,0.221,0.905,0.38
O=C(N1CCCCC1)[C@@]1(CCS(=O)(=O)c2ccccc2)N=C(c2ccc(OCCCO)cc2)O[C@H]1c1ccccc1,1.48,-3.07,-0.197,-0.215,-0.688,0.212,0.427,-0.133,1.77,-0.0166
CO[C@@H]1COC(=O)[C@H](COCc2ccccc2)NC(=O)CC=C[C@@H](C)[C@H](OC)COC(=O)[C@H](COCc2ccccc2)NC(=O)CC=C[C@H]1C,-0.417,-0.0527,0.644,-0.409,-1.01,-0.0927,-0.0626,-0.349,-0.217,-0.774
C[C@H]1COC(=O)[C@@H]2CCCN2C(=O)[C@@H](C)COC(=O)[C@@H]2CCCN2C1=O,-0.663,-0.004,0.417,-0.835,-1.09,-0.124,-0.0626,-0.367,-0.392,-0.394
CO[C@H]1COC(=O)[C@@H](OCc2ccccc2)C=C[C@H](C)[C@@H](OC)COC(=O)[C@H](OCc2ccccc2)C=C[C@@H]1C,-1.23,0.512,0.348,-2.13,-1.26,-0.147,-0.138,-0.397,-0.144,-0.155
O=C(NCC(F)(F)F)[C@@H]1c2ccccc2C(=O)N(Cc2ccccc2Cl)[C@H]1c1ccc(CO)cc1,-0.804,-1.03,-1.44,-0.483,-0.135,-0.147,0.245,-0.0689,-1.19,-1.18
CC1CC/C=C\[C@H]2OC34C=CCN(Cn5nnc6ccccc65)C(=O)[C@H]3N(C(C)CO)C(=O)[C@@H]4C2C(=O)O1 (stereo not given in full),-0.132,-0.276,-0.371,-0.45,-0.223,-0.184,-0.123,0.34,0.413,-0.465
C=C(COC)C(=O)CC[C@H](OC(=O)c1ccccc1-c1ccccc1C(=O)O)c1cccc(OCCO)c1,1.4,-3.1,0.757,3.03,0.733,0.0519,-0.17,0.0519,3.73,-0.151
O=C1C2C=CC(C(O)Cc3ccccc3)N(Nc3ccc([N+](=O)[O-])cc3)C2C(=O)N1c1ccccc1 (stereo not given),0.508,-0.531,0.0886,0.417,0.426,0.159,0.203,0.905,0.937,0.307
